Among the data in PubChem BioAssay (NCI) are growth inhibition values, retold here.

The panel holds about 79,000 compounds, 15% with a hit somewhere; the sample as a whole holds those more often. Unmarked numbers belong to inactive results. The source made the active and inactive calls. Cut-off read from the data, not from the text of the source: active = growth inhibition above about 70%; inactive = the rest.

The nature of experiment [1]: NCI Yeast Anticancer Drug Screen. Data for the rad50 strain (AID 155).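 Note: 0% = growth of vehicle-only cultures of the same strain.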 The settings on record: S. cerevisiae rad50 strain growth inhibition, stronger effect = higher value. In outline: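 Genetically altered yeast (DNA repair pathway); compound treatment; growth inhibition vs vehicle ctrl.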
Experiment [2] can be described thus: NCI Yeast Anticancer Drug Screen. Data for the mec2-1 strain (AID 157). The settings on record: S. cerevisiae mec2-1 strain, stronger effect = higher value. The method in brief: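 Yeast mec2-1 mutant treated with compound. Readout: growth inhibition vs vehicle controls.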
Experiment [3] can be described thus: NCI Yeast Anticancer Drug Screen. Data for the sgs1 mgt1 strain (AID 161).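 Note: 0% = growth of cultures given vehicle only.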 The settings on record: S. cerevisiae sgs1 mgt1 strain, stronger effect = higher value. In outline:
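Test agents were incubated with a DNA-repair-mutant yeast strain. Growth was then read and compared against vehicle-treated controls.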

Experiment [4] is described as follows: NCI Yeast Anticancer Drug Screen. Data for the cln2 rad14 strain (AID 165).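 Note: 0% = growth equal to vehicle treated cultures.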 The settings on record: S. cerevisiae cln2 rad14 strain, stronger effect = higher value. In outline: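 cln2 rad14 yeast strain; compound exposure; growth inhibition read vs vehicle controls.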
Experiment [5] in a line: NCI Yeast Anticancer Drug Screen. Data for the bub3 strain (AID 167). The settings on record: S. cerevisiae bub3 mutant strain, stronger effect = higher value. In outline:
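Yeast carrying a defined mutation is treated with each compound, and growth is compared with that of vehicle-exposed cells to give inhibition.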

Experiment [6] in a line: NCI Yeast Anticancer Drug Screen. Data for the mlh1 rad18 strain (AID 175). The settings on record: S. cerevisiae mlh1 rad18 strain growth inhibition, stronger effect = higher value. In outline: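 Yeast w/ defined DNA-repair lesions; compound exposure; growth vs vehicle controls → % inhibition.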
Setting [7] is: at 5.0 µM (retest, dose inferred, filed as 0.5).
The mark [8] stands for this setting: at 50.0 µM (retest, dose inferred, filed as 5.0).

For the molecule `Nc1ccc(N)c2c1C(=O)c1ccccc1C2=O`, the growth inhibition in experiment [1] (setting [7]) is 32%; in experiment [1] (setting [8]), 72% (active); in experiment [1] (at 50.0 µM), 83.2% (active); in experiment [2] (setting [7]) it was -1%; in experiment [2] (setting [8]), 11%; in experiment [2] (at 50.0 µM), 11.7%. Moreover, the growth inhibition was 2% in experiment [3] (setting [7]); 14% in experiment [3] (setting [8]); 24.6% in experiment [3] (at 50.0 µM); 3% in experiment [4] (setting [7]); 3% in experiment [4] (setting [8]); 6.9% in experiment [4] (at 50.0 µM). The growth inhibition was 0% in experiment [5] (setting [7]); 24% in experiment [5] (setting [8]); 31.3% in experiment [5] (at 50.0 µM); 5% in experiment [6] (setting [7]); 22% in experiment [6] (setting [8]); 50.6% in experiment [6] (at 50.0 µM).
Turning to `COc1ccccc1NC(=S)N/N=C(/C)c1ccccn1`, the growth inhibition in experiment [1] (setting [7]) is 22%; in experiment [1] (setting [8]), 78% (active); in experiment [1] (at 50.0 µM), -30.1%; in experiment [2] (setting [7]) it was 22%; in experiment [2] (setting [8]), 66%; in experiment [2] (at 50.0 µM), -8.7%. Also, the growth inhibition was 34% in experiment [3] (setting [7]); 61% in experiment [3] (setting [8]); 18.4% in experiment [3] (at 50.0 µM); 32% in experiment [4] (setting [7]); 56% in experiment [4] (setting [8]); -3.95% in experiment [4] (at 50.0 µM). The growth inhibition was 54% in experiment [5] (setting [7]); 77% (active) in experiment [5] (setting [8]); 13.5% in experiment [5] (at 50.0 µM); 13% in experiment [6] (setting [7]); 64% in experiment [6] (setting [8]); -2.3% in experiment [6] (at 50.0 µM).
On to `O=C1c2cccc(O)c2C(=O)c2c(O)cc(CO)cc21`, for which the growth inhibition is 58% in experiment [1] (setting [7]); 92% (active) in experiment [1] (setting [8]); 87% (active) in experiment [1] (at 50.0 µM); 52% in experiment [2] (setting [7]); 94% (active) in experiment [2] (setting [8]); 90.3% (active) in experiment [2] (at 50.0 µM). The growth inhibition was 61% in experiment [3] (setting [7]); 93% (active) in experiment [3] (setting [8]); 90.5% (active) in experiment [3] (at 50.0 µM); 23% in experiment [4] (setting [7]); 81% (active) in experiment [4] (setting [8]); 88% (active) in experiment [4] (at 50.0 µM). The growth inhibition in experiment [5] (setting [7]) was 54%; in experiment [5] (setting [8]), 91% (active); in experiment [5] (at 50.0 µM), 89.4% (active); in experiment [6] (setting [7]), 82% (active); in experiment [6] (setting [8]) it was 97% (active); in experiment [6] (at 50.0 µM), 90.8% (active).
For the molecule `O=C1OC(OCC#CCOC2OC(=O)C(Cl)=C2Cl)C(Cl)=C1Cl` (stereo not drawn), the growth inhibition in experiment [1] (setting [7]) is 37%; in experiment [1] (setting [8]), 99% (active); in experiment [1] (at 50.0 µM), 99.4% (active); in experiment [2] (setting [7]), 28%; in experiment [2] (setting [8]), 99% (active); in experiment [2] (at 50.0 µM), 99.7% (active). Also, the growth inhibition in experiment [3] (setting [7]) was 46%; in experiment [3] (setting [8]) it was 100% (active); in experiment [3] (at 50.0 µM), 99.3% (active); in experiment [4] (setting [7]), 28%; in experiment [4] (setting [8]) it was 99% (active); in experiment [4] (at 50.0 µM) it was 97.8% (active). Further, the growth inhibition in experiment [5] (setting [7]) was 26%; in experiment [5] (setting [8]), 99% (active); in experiment [5] (at 50.0 µM), 98.3% (active); in experiment [6] (setting [7]), 46%; in experiment [6] (setting [8]), 99% (active); in experiment [6] (at 50.0 µM) it was 99.5% (active).
As to `COc1ccc(C2CN(C(=O)c3ccccc3)N=C(c3ccccc3)O2)cc1` (stereo not drawn), the growth inhibition in experiment [1] (setting [7]) was -1%; in experiment [1] (setting [8]) it was -16%; in experiment [1] (at 50.0 µM), 93.7% (active); in experiment [2] (setting [7]), -8%; in experiment [2] (setting [8]), 1%; in experiment [2] (at 50.0 µM), 93.2% (active). Further, the growth inhibition was 1% in experiment [3] (setting [7]); -46% in experiment [3] (setting [8]); 93.7% (active) in experiment [3] (at 50.0 µM); -5% in experiment [4] (setting [7]); -8% in experiment [4] (setting [8]); 90.2% (active) in experiment [4] (at 50.0 µM). For the same molecule, the growth inhibition in experiment [5] (setting [7]) is -4%; in experiment [5] (setting [8]), -67%; in experiment [5] (at 50.0 µM) it was 90% (active); in experiment [6] (setting [7]), -6%; in experiment [6] (setting [8]) it was -6%; in experiment [6] (at 50.0 µM), 95% (active).
With `O=C1NC(=O)c2cccc3cccc1c23`, the growth inhibition is 20% in experiment [1] (setting [7]); 68% in experiment [1] (setting [8]); 88.4% (active) in experiment [1] (at 50.0 µM); 7% in experiment [2] (setting [7]); 25% in experiment [2] (setting [8]); 52.6% in experiment [2] (at 50.0 µM). In addition, the growth inhibition is 4% in experiment [3] (setting [7]); 37% in experiment [3] (setting [8]); 80.3% (active) in experiment [3] (at 50.0 µM); -5% in experiment [4] (setting [7]); 20% in experiment [4] (setting [8]); 64.5% in experiment [4] (at 50.0 µM). Besides, the growth inhibition is 3% in experiment [5] (setting [7]); 22% in experiment [5] (setting [8]); 63.1% in experiment [5] (at 50.0 µM); 7% in experiment [6] (setting [7]); 55% in experiment [6] (setting [8]); 84.5% (active) in experiment [6] (at 50.0 µM).
